Molecules are shown by their SMILES. Where “and” joins values, the source holds several entries; their conditions need not be identical. Equal values may be shown once. Inconclusive results are not listed. Values without a mark were called inactive. Calls of active or inactive are those of the source. Calls follow the shape of the dose curve; as a rule, active = well fitted curve in the direction sought with a large enough effect; inconclusive = small, poorly fitted or top-dose-only effect, or another doubt; inactive = no such curve, though single readings can be large; an effect the other way counts as inactive or inconclusive.

Assay [1] is described as follows: Viability qHTS for spleen associated tyrosine kinase inhibitor (SYKi) naive MV4-11 cells (AID 1963823). Also: nearly all actives have a fitted effect of over 40% in size. In a few lines: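 CellTiter-Glo luminescence, 10 min room-temperature incubation, gave viability. Cells: naive MV4-11 (500/well), treated 72 hr at 37 C, 5% CO2.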
Background: Quantitative high-throughput screening tests each substance at several concentrations.

Assay [2] in a line: Viability qHTS for spleen associated tyrosine kinase inhibitor (SYKi) drug resistant MV4-11 cells (AID 1963824). Also: nearly all actives have a fitted effect of over 35% in size. A digest of the protocol:
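SYK inhibitor-resistant MV4-11 AML cells, 500 per well, added to predispensed compounds and incubated 72 hr at 37 C, 5% CO2. Viability measured by CellTiter-Glo luminescence after 10 min at room temperature.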

The nature of assay [3]: Quantitative highthroughput screen to assess conditional lethalithy of NOMO1 cells grown in RPMI1640 with dialyzed fetal bovine serum (RPMI+ds) (AID 1963877). Also: nearly all actives have a fitted effect of over 30% in size.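 As to Viability: series mostly up to about 46 µM; 100% = DMSO control wells and 0% = empty wells.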 In a few lines: (§1)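 Each medium arm—HPLM with 10% dialyzed FBS, or RPMI1640 with 5 mM glucose and 10% untreated or dialyzed FBS—was screened against an 11-point, 3-fold compound titration for 48 h at 37 °C, with CellTiter-Glo luminescence as endpoint.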

Assay [4] is described as follows: Quantitative highthroughput screen to assess conditional lethalithy of NOMO1 cells grown in Human Plasma-Like Medium with dialyzed fetal bovine serum (HPLM+ds) (AID 1963878). Also: nearly all actives have a fitted effect of over 35% in size.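 As to Viability: 100% = DMSO wells and 0% = empty wells on each plate.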 A digest of the protocol: as §1
The nature of assay [5]: Quantitative highthroughput screen to assess conditional lethalithy of P12 Ichikawa cells grown in RPMI1640 with untreated serum (RPMI+s) (AID 1963881). Also: nearly all actives have a fitted effect of over 35% in size.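 As to Viability: series mostly up to about 46 µM; 100% = DMSO wells and 0% = empty wells without cells.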 The note with it: Potency: viability. A digest of the protocol: as §1
Assay [6] in a line: Quantitative highthroughput screen to assess conditional lethalithy of SEM cells grown in Human Plasma-Like Medium with dialyzed fetal bovine serum (HPLM+ds) (AID 1963882). Also: nearly all actives have a fitted effect of over 35% in size. As to Viability: series mostly up to about 46 µM. In a few lines:
as §1

The nature of assay [7]: Quantitative highthroughput screen to assess conditional lethalithy of SEM cells grown in RPMI1640 with unreated serum (RPMI+s) (AID 1963883). Also: nearly all actives have a fitted effect of over 35% in size.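 As to Viability: 100% = DMSO wells and 0% = empty wells without cells.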 In a few lines: as §1
A short description of assay [8]: Quantitative highthroughput screen to assess conditional lethalithy of SEM cells grown in RPMI1640 with dialyzed fetal bovine serum (RPMI+ds) (AID 1963884). Also: nearly all actives have a fitted effect of over 35% in size.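 As to Viability: series mostly up to about 46 µM; 100% = DMSO control wells and 0% = empty wells without cells.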 A digest of the protocol: as §1
Assay [9] can be described thus: Cellular viability qHTS for adrenocortical cancer (ACC) cell line SW-13 (AID 1963989). Also: nearly all actives have a fitted effect of over 65% in size.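 As to activity (max response): cells grown in serum-free medium with ITS supplement; % is scaled to controls: 0 for no effect and ±100 for the full control effect.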 The note with it: SW-13 ACC cells viability, CellTiter-Glo, 48 h; activity (max response): hits give low values. In a few lines: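 48 h treatment, SW-13 in ITS/DMEM serum-free; doses up to 46 uM; readout CellTiter-Glo luminescence; curve fit four-parameter logistic.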
The nature of assay [10]: Cellular viability qHTS for adrenocortical cancer (ACC) cell line NCI-H295R (AID 1963990). Also: nearly all actives have a fitted effect of over 60% in size. A digest of the protocol:
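Compound titrations (up to 46 uM final) are applied to NCI-H295R cultures for 48 h at 37C. Viable cell number is estimated by CellTiter-Glo signal, normalised to DMSO and doxorubicin controls.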

Assay [11] can be described thus: Quantitative highthroughput screen to assess conditional lethalithy of P12 Ichikawa cells grown in Human Plasma-Like Medium with dialyzed fetal bovine serum (HPLM+ds) (AID 1963879). Also: nearly all actives have a fitted effect of over 35% in size. As to Viability: series mostly up to about 46 µM. The settings on record: Potency: viability. In a few lines: as §1
Assay [12] can be described thus: Quantitative highthroughput screen to assess conditional lethalithy of P12 Ichikawa cells grown in RPMI1640 with dialyzed fetal bovine serum (RPMI+ds) (AID 1963880). Also: nearly all actives have a fitted effect of over 35% in size.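 As to Viability: 100% = DMSO wells and 0% = empty wells on each plate.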 The note with it: Potency: P12-Ichikawa viability. A digest of the protocol:
as §1
Potency is read from the fitted curve at half-maximal effect.

With `CCCCCCCCCCCCc1ccc(S(=O)(=O)Nc2nncs2)cc1`, the Potency in assay [1] was 16400 nM (active); in assay [4] it was 7.43 µM (active); in assay [7], 3.32 µM (active); in assay [8], 6.62 µM (active). Further, the Potency result in assay [2], in assay [3], in assay [5] and in assay [6] was “inactive” each time. The activity (max response) in assay [9] was -13.1%.
For the molecule `COc1cc2ncnc(-n3nc(-c4ccccn4)nc3N)c2cc1OC`, the Potency in assay [1] was 796 nM (active) and 1.48 µM (active); in [2], 2.63 µM (active); in assay [3], 23.5 µM (active); in assay [4], 20.9 µM (active); in assay [5], 26.4 µM (active); in [6] it was 5.26 µM (active). The values for the Potency in assay [7] and in [8] were 1.32 µM (active) and 2.35 µM (active), respectively. The activity (max response) in assay [9] was 10.9%. Further, the Potency entry in [10] was “inactive”.
Consider `O=C1NC(=O)C(c2cnc3ccccn23)=C1c1cn2c3c(cccc13)CN(C(=O)N1CCOCC1)CC2`, for which the Potency in [1] was 231 nM (active); in assay [2], 0.092 µM (active); in assay [6], 0.0066 µM (active); in assay [8], 0.0074 µM (active). Also, the Potency entry in assay [3], in [4] and in assay [10] was “inactive” in each case.
For `C[C@@H]1C[C@H]2[C@@H]3CCC4=CC(=O)C=C[C@]4(C)[C@@]3(Cl)[C@@H](O)C[C@]2(C)[C@@]1(OC(=O)c1ccco1)C(=O)CCl`, the Potency is 16.8 µM (active) and 8.33 µM (active) in assay [1]; 8.41 µM (active) and 4.68 µM (active) in [2]; 6.62 µM (active) in assay [3]; 1.18 µM (active) in assay [4]. In addition, the Potency result in assay [6], in assay [7] and in assay [8] was “inactive” in each case.
For the molecule `C[C@H](NC(=O)Cc1cc(F)cc(F)c1)C(=O)N[C@H](C(=O)OC(C)(C)C)c1ccccc1`, the Potency result in assay [1], in assay [3], in assay [4], in assay [11], in assay [12] and in assay [5] was “inactive” in each case. The Potency result in [7] and in assay [8] was “inactive” throughout. Further, the Potency in [2] was 14.8 µM (active). Further, the activity (max response) in assay [9] was 3.52%.
In the case of `CC[C@]1(O)C[C@H]2CN(CCc3c([nH]c4ccccc34)[C@@](C(=O)OC)(c3cc4c(cc3OC)N(C=O)[C@H]3[C@@](O)(C(=O)OC)[C@H](OC(C)=O)[C@]5(CC)C=CCN6CC[C@]43[C@@H]65)C2)C1`, the Potency in assay [1] was 11.8 nM (active); in [2], 119 nM (active) and 10.5 nM (active); in assay [3], 0.0662 µM (active); in assay [11], 0.0264 µM (active); in assay [12] it was 0.0418 µM (active); in assay [5], 0.0264 µM (active). For the same molecule, the Potency was 0.0332 µM (active) in assay [6]; 0.0469 µM (active) in assay [8]; 8.2 nM (active) and 28.2 nM (active) in assay [9]; 146 nM (active) and 1.78 µM (active) in assay [10].
With `Cc1cnc(NC(=O)Nc2cc(Br)c(C)cc2OC[C@@H]2CNCCO2)cn1`, the Potency is 1320 nM (active) in assay [1]; 1.18 µM (active) in assay [2]; 1.66 µM (active) in [3]; 1.18 µM (active) in [4]; 13.2 µM (active) in assay [12]; 0.526 µM (active) in [6]. Further, the Potency was 0.935 µM (active) in assay [7] and 0.59 µM (active) in assay [8].
As for `Cn1c(=O)n(-c2ccc(C(C)(C)C#N)cc2)c2c3cc(-c4cnc5ccccc5c4)ccc3ncc21`, the Potency in [1] was 27 nM (active); in assay [2], 164 nM (active) and 60.5 nM (active); in assay [3] it was 0.296 µM (active); in assay [11], 1.05 µM (active); in [12], 1.66 µM (active); in [5], 2.09 µM (active). Moreover, the Potency in [7] was 0.166 µM (active); in [8] it was 0.372 µM (active); in assay [10], 75.1 nM (active).
Regarding `CCCCS(=N)(=O)CCC(N)C(=O)O` (configuration not stated), the Potency in [1] was 24100 nM (active); in assay [2], 17.1 µM (active); in assay [4], 16.6 µM (active). Moreover, the Potency result in [3], in [8] and in assay [10] was “inactive” in each case. Also, the activity (max response) in assay [9] is 9.43%.
In the case of `CN(C)S(=O)(=O)c1ccc2c(c1)C(=Cc1cc3c([nH]1)CCCC3)C(=O)N2`, the Potency in assay [1] was 833 nM (active); in assay [2] it was 1.66 µM (active). The Potency entry in [3], in [4], in assay [11], in assay [12], in assay [5] and in assay [6] was “inactive” in each case. Besides, the Potency result in [7] and in assay [10] was “inactive” in each case. The activity (max response) in [9] was -10.1%.
Take `CCN(CCO)CCCOc1ccc2c(Nc3cc(CC(=O)Nc4cccc(F)c4)[nH]n3)ncnc2c1`: the Potency in [1] is 41.1 nM (active); in [2], 0.186 µM (active); in assay [3], 0.105 µM (active); in assay [11], 0.166 µM (active); in assay [12], 0.187 µM (active); in assay [5], 0.148 µM (active). The Potency was 0.296 µM (active) in assay [6], 0.264 µM (active) in [7], 0.235 µM (active) in assay [8] and 20 µM (active) in [9].
For `Cc1[nH]nc2ccc(-c3cncc(OC[C@@H](N)Cc4ccccc4)c3)cc12`, the Potency in [1] is 82 nM (active) and 132 nM (active); in assay [2], 0.116 µM (active); in [3], 2.35 µM (active); in assay [4] it was 1.66 µM (active); in assay [11], 4.18 µM (active); in assay [12], 3.32 µM (active). Also, the Potency in assay [5] is 2.96 µM (active); in assay [6] it was 1.18 µM (active); in assay [7], 2.09 µM (active); in [8], 2.35 µM (active); in assay [9] it was 0.562 µM (active).
`CC(Oc1ccc(O)cc1)(P(=O)(O)O)P(=O)(O)O`: the Potency entry in assay [1], in assay [2] and in assay [10] was “inactive” each time. Moreover, the Potency is 26.4 µM (active) in assay [3] and 13.2 µM (active) in [4]. Moreover, in assay [9], the activity (max response) was 1.35%.
As to `COCCCN1CCC(NC(=O)c2cc(Cl)c(N)c3c2OCC3)CC1`, the Potency result in assay [1], in assay [2], in assay [3], in assay [4], in [11] and in assay [12] was “inactive” each time. Also, the Potency result in [6], in assay [7], in [8] and in assay [10] was “inactive” throughout. In assay [5], the Potency was 18.7 µM (active). Besides, in [9], the activity (max response) is 15.7% and -2.89%.

Values taken from PubChem BioAssay (NCATS).
